Measured values reported in PubChem BioAssay AID1259312 (Keith Lab, Institute of Cancer Science, University of …, 2017).
Out of some 4,500 compounds screened, about 200 (4.4%) were called active.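 How the source made its calls: active means cell survival measured by absorbance rises more than 2.5-fold over infected cells without compound; inactive means the rest.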 For the sample, actives were picked, then their nearest neighbours and some compounds at random.

Experiment: survival after telomere uncapping, modulators, primary screen, cell-based (AID 1259312);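 further: virus expresses mutant telomerase RNA that uncaps telomeres and kills cells; compound added 2 days after infection so exposure lasts 3 days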
Details: HCT116 + Ad-hTR-mut, MTT, 5 d; at 10 µM, hits give high values

| SMILES | fold change |
| --- | --- |
| CC(=O)OCC1OC(n2ccc(=O)[nH]c2=O)C(OC(C)=O)C1OC(C)=O (stereo not drawn) | -1.3 (inactive) |
| Cc1cc(NS(=O)(=O)c2ccc(N)cc2)no1 | -1.35 (inactive) |
| NNC(=S)Nc1ccccc1 | 2.03 (inactive) |
| O=c1oc(-c2cccs2)nc2cc([N+](=O)[O-])ccc12 | 1.07 (inactive) |
| Cc1sc(NC(=O)Cn2cnc([N+](=O)[O-])n2)c(C(N)=O)c1C | 1.35 (inactive) |
| c1ccc(CCn2c(CSc3nc4ccccc4o3)nc3ccccc32)cc1 | -1.06 (inactive) |
| CC1(C)O[C@@H]2[C@H](O1)[C@@H](CO)O[C@H]2n1cnc2c(N)ncnc21 | -1.14 (inactive) |
| O=c1[nH]c(/C=C/c2ccc(Br)cc2)c([N+](=O)[O-])c(=O)[nH]1 | 3.45 (active) |
| O=C(O)CNC(=O)c1cccs1 | 1.14 (inactive) |
| CC(=O)Nc1nonc1NC(=O)C(F)(F)F | -1.07 (inactive) |
| Clc1cccc(N2CCN(Cn3nnc4ccccc43)CC2)c1 | 3.04 (active) |
| O=[N+]([O-])c1ccc(N2CCN(S(=O)(=O)c3ccc(Br)cc3)CC2)cc1 | 1.35 (inactive) |
| N#CC1=C(N)OC2=C(C(=O)CCC2)C12C(=O)Nc1cc(Br)ccc12 (stereo not drawn) | 1.66 (inactive) |
| c1ccc(-c2ccc(CSc3nc4ccccc4o3)cc2)cc1 | -1.02 (inactive) |
| CN(CCCN1c2ccccc2CCc2ccccc21)c1nc(-c2ccc(F)cc2)cs1 | -1.32 (inactive) |
| Fc1ccc(CSc2nnc(SCc3ccccc3F)s2)cc1 | -1.07 (inactive) |
| OCC1OC(OC2OC(CO)C(O)C(O)C2O)C(O)C(O)C1O (stereo not drawn) | -1.63 (inactive) |
| Cn1c(=O)c2c(nc(NCCOc3ccc(Cl)cc3)n2C)n(C)c1=O | 1.16 (inactive) |
| O=C(NC1CCCCCCC1)c1ccc(COc2c(F)c(F)cc(F)c2F)o1 | -1.24 (inactive) |
| Cn1cnnc1-c1ccc(N)cc1 | -1.13 (inactive) |
| CCc1cc(C=C(Cl)Cl)oc(=O)c1C | -1.84 (inactive) |
| Nc1ccc(N2CCCC2)c(C(F)(F)F)c1 | 1.69 (inactive) |
| c1ccc2c(c1)c1ccccc1c1nc3c4ccccc4c4ccccc4c3nc21 | 4.67 (active) |

| SMILES | fold change |
| --- | --- |
| O=[N+]([O-])c1ccc(N2CCN(S(=O)(=O)c3ccc4ccccc4c3)CC2)cc1 | -1.1 (inactive) |
| COC(=O)C1=C(C)OC(N)=C(C#N)C1c1cccs1 (stereo not drawn) | -1.65 (inactive) |
| Cn1c(COc2ccc(C3CCCCC3)cc2)n[nH]c1=S | 2.92 (active) |
| Cc1ccc(N=Nc2ccccc2)c(N)n1 | 3.19 (active) |
| CCCOc1ccccc1N=c1ssc2c1-c1cc(C)c(C)cc1NC2(C)C | -3.58 (inactive) |
| O=C(NCCOC(=O)Nc1ccc(Cl)c(Cl)c1)Nc1ccc(Cl)c(Cl)c1 | -1.04 (inactive) |
| NNc1cc(Cl)ccc1[N+](=O)[O-] | 3.68 (active) |
| Cc1cc(NC(=O)c2n[nH]c(=O)c3ccccc23)no1 | -1.69 (inactive) |
| CC(Sc1ccccc1)C(=O)N[C@@H]1C[C@H]2CC[C@@H]1C2 (stereo partly drawn) | -1.09 (inactive) |
| COc1ccc(NC(=O)Nc2cccc(Cl)c2)cc1 | 1.1 (inactive) |
| Cc1cc2c(c(=O)o1)C(c1ccncc1)C(C#N)=C(N)O2 (stereo not drawn) | 3.96 (active) |
| CCN(CC)CC(=O)Nc1sc2c(c1C(N)=O)CCCC2 | 1 (inactive) |
| O=[N+]([O-])c1ccccc1-n1ccnc1 | -1.71 (inactive) |
| NS(=O)(=O)c1ccc(N=Cc2cccs2)cc1 | 5.47 (active) |
| O=C(Nc1sc2c(c1C(=O)Nc1ccc(Br)cc1)CCC2)c1cccs1 | 1.12 (inactive) |
| COc1ccc(CC2=CN(C)CC3=C2OC(N)=C(C#N)C3c2ccc(OC)c(OC)c2)cc1OC (stereo not drawn) | -1.28 (inactive) |
| CN(C)CCCNc1ccc([N+](=O)[O-])cc1Cl | 3.8 (active) |
| OCc1ccc(O)c2ncccc12 | -7.69 (inactive) |
| CSc1nc(-c2ccc([N+](=O)[O-])cc2)nn1C | -3.83 (inactive) |
| O=C(c1n[nH]c(=O)c2ccccc12)N1CCN(c2ccccn2)CC1 | -1.05 (inactive) |
| CCOc1ccc2c(c1)-c1c(ssc1=S)C(C)(C)N2 | 5.41 (active) |
| CN(C)c1ccc(/C=C2/SC(=S)NC2=O)cc1 | 2.2 (inactive) |
| CC(C)(C)Sc1c(Br)cccc1Br | -2.29 (inactive) |

| SMILES | fold change |
| --- | --- |
| CC(C)N1CC=C2C(C#N)=C(N)C(C#N)(C#N)C(c3ccc(F)cc3)[C@H]2C1 (stereo partly drawn) | 3.68 (active) |
| Nc1ccc(N2CCOCC2)c(Br)c1 | -1.07 (inactive) |
| COC(=O)C1=C(C)NC(=S)NC1c1cccs1 (stereo not drawn) | 1.16 (inactive) |
| c1ccc(OCC2CCNCC2)nc1 | 2.98 (active) |
| CN1CC=C2[C@H](C1)[C@@H](c1ccccc1F)C(C#N)=C(N)C2(C#N)C#N | 1.08 (inactive) |
| NCCNc1ccc([N+](=O)[O-])cc1[N+](=O)[O-] | 1.82 (inactive) |
| O=S(=O)(c1ccc(Cl)cc1)N1CCc2ccccc21 | 4.39 (active) |
| O=c1[nH]c(/C=C/c2ccc(Br)cc2)nc(O)c1[N+](=O)[O-] | 2.47 (inactive) |
| Cn1c(SC2CCOC2=O)nc2ccccc2c1=O (stereo not drawn) | -1.35 (inactive) |
| CCOC(=O)C1=C(C)OC(N)=C(C#N)C1c1cccs1 (stereo not drawn) | 2.09 (inactive) |
| c1ccc2nc3c(nc2c1)[nH]c1ccccc13 | -1.56 (inactive) |
| O=[N+]([O-])c1ccc(S(=O)(=O)n2cnc3ccccc32)cc1 | 3.41 (active) |
| O=C1c2ccccc2C(O)(O)C1(O)C1(O)C(=O)c2ccccc2C1(O)O (stereo not drawn) | -1.12 (inactive) |
| S=C(c1ccco1)N1CCOCC1 | 1.24 (inactive) |
| Cc1sc2c(c1C)C(=O)NC(/C=C/c1ccc3c(c1)OCO3)N2 (stereo not drawn) | -1.11 (inactive) |
| O=C1Oc2ccccc2C2Oc3c(c(=O)oc4ccccc34)C3(C(=O)Nc4ccccc43)C12 (stereo not drawn) | -1.57 (inactive) |
| N#Cc1c(N)nc2c(c1-c1ccc(Cl)cc1Cl)CCCCC2 | 4.06 (active) |
| Cc1nn(-c2ccccc2)c(Cl)c1N=Nc1c(C)nn(-c2ccccc2)c1Cl | -1.52 (inactive) |
| O=C(O)c1cc2cc3c4c(c2oc1=O)CCCN4CCC3 | 1.07 (inactive) |
| CN1CCN(Cc2cc([N+](=O)[O-])c(O)c3ncccc23)CC1 | 2.98 (active) |
| Nc1nc(SCCCOc2ccccc2)n[nH]1 | 1.24 (inactive) |
| CC(C)(C)c1ccc(C(N2CCCCC2)P(=O)(c2ccccc2)N2CCCCC2)cc1 (stereo not drawn) | -1.12 (inactive) |
| Cn1cc([N+](=O)[O-])c(C(=O)n2cccn2)n1 | -1.36 (inactive) |

| SMILES | fold change |
| --- | --- |
| Cc1sc2ccccc2[n+]1CCCS(=O)(=O)[O-] | 2.97 (active) |
| CC1SC2(C(=O)Nc3ccccc32)N(c2cccc(Br)c2)C1=O (stereo not drawn) | -4.19 (inactive) |
| Nc1nnc(SCc2ccc(Cl)cc2)s1 | 1.21 (inactive) |
| CCOC(=O)C1CCN(C(C)=O)CC1 | 3.8 (active) |
| OC1CCC2Cc3ccccc3N=C12 (stereo not drawn) | -1.24 (inactive) |
| S=c1[nH]nc(-c2cccs2)n1-c1ccccc1 | -1.22 (inactive) |
| CCOC(=O)C1=C(C)NC2=C(C(=O)CCC2)C1c1ccc(CC)s1 (stereo not drawn) | -1.61 (inactive) |
| Cc1cc2c(cc1C)-c1c(ssc1=Nc1ccc(S(N)(=O)=O)cc1)C(C)(C)N2 | -1.69 (inactive) |
| Cc1cc2ccc(=O)oc2cc1OC[C@@H](O)C(C)(C)O | -1.35 (inactive) |
| COc1ccc(C2C=COc3n[nH]c(-c4ccccc4)c32)cc1OC (stereo not drawn) | 2.04 (inactive) |
| O/N=C(\c1ccccc1)C(O)c1ccccc1 (stereo not drawn) | -1.85 (inactive) |
| O=[N+]([O-])c1cc(Br)cc(C=Nc2cc(Cl)cc(Cl)c2)c1O | inactive |
| O=c1cc(-c2ccc(O)c(O)c2)oc2cc(OC3OC(CO)C(O)C(O)C3O)cc(O)c12 (stereo not drawn) | -1.76 (inactive) |
| CN(C)CCNc1ccc(Cl)cc1[N+](=O)[O-] | 1.53 (inactive) |
| O=[N+]([O-])c1ccc(N2CCCCC2)cc1N1CCOCC1 | -1.29 (inactive) |
| Oc1ccc(Br)cc1/C=N/c1ccccn1 | inactive |
| Nc1cc(N2CCOCC2)ccc1[N+](=O)[O-] | 3.38 (active) |
| CCOC(=O)c1c(NC(=O)C(F)(F)F)sc2c1CCN(C(=O)OCC)C2 | 1.21 (inactive) |
| Cc1ccn(-c2ccc([N+](=O)[O-])cc2)n1 | -1.59 (inactive) |
| S=C(c1ccc(-c2ccc(Br)cc2)o1)N1CCOCC1 | 1.09 (inactive) |
| C(=Nc1ccc2[nH]ncc2c1)c1ccc2c(c1)OCO2 | -2.04 (inactive) |
| COc1cc(OC)cc(C2SC(N)=C(C#N)C(N)=C2C#N)c1 (stereo not drawn) | -1.62 (inactive) |
| CCOC(=O)C1=C(C(=O)OCC)SC(=C2C(=S)C(C)(C)N(C)c3ccc(C)cc32)S1 | -1 (inactive) |

| SMILES | fold change |
| --- | --- |
| Clc1nc2ccccc2nc1-c1ccccc1 | -1.36 (inactive) |
| Nc1c(Cl)cc(-c2nc3ccccc3o2)cc1Cl | 1.24 (inactive) |
| CC1CCN(S(=O)(=O)c2ccc(Cl)cc2)CC1 | 1.93 (inactive) |
| O=[N+]([O-])c1ccc(S(=O)(=O)Nc2nc3ccccc3s2)cc1 | 1.84 (inactive) |
| CCc1sc(C(C2C(=O)CC(C)(C)CC2=O)C2C(=O)CC(C)(C)CC2=O)cc1[N+](=O)[O-] | 3.11 (active) |
| Cc1cc(C)c(CCl)c(C)c1/C=N/O | 1.02 (inactive) |
| CCOC(=O)c1c(NC(=O)c2cccs2)sc2c1CCCCC2 | 1.37 (inactive) |
| CC(C)CCCC(C)C1CCC2C3CC=C4CC(O)CCC4(C)C3CCC12C (stereo not drawn) | 1.54 (inactive) |
| Nc1nonc1C(=O)O | -1.12 (inactive) |
| CCCN1CC2=C(OC(N)=C(C#N)C2c2ccc(SC)cc2)/C(=C/c2ccc(SC)cc2)C1 (stereo not drawn) | 5.06 (active) |
| O=S(=O)(c1ccc(Cl)cc1)N1CCCc2ccccc21 | 1.97 (inactive) |
| CCCN=C(CC)c1c(C(F)(F)F)[nH]n(-c2nc3ccccc3s2)c1=O | inactive |
| NCCCCn1ccnc1 | 2.97 (active) |
| CC1(C)CC(=O)C2=C(C1)OC(N)=C(C#N)C2c1cc(Br)cs1 (stereo not drawn) | -1.65 (inactive) |
| Nc1nonc1C(=O)NCCNS(=O)(=O)c1ccccc1 | 3.28 (active) |
| CCOC(=O)C1CCN(C(=O)CC(C)C)CC1 | -1.61 (inactive) |
| COc1ccccc1OCCSc1nc2ccccc2o1 | -1.24 (inactive) |
| Cc1nc2ccccc2nc1C=O | -2.07 (inactive) |
| Nc1n[nH]c(-c2cccnc2)n1 | 2.61 (active) |
| O=C1NC(=S)N/C1=C\c1cc(Br)cc(Br)c1O | -1.6 (inactive) |
| CSc1nc2ccccc2n1Cc1ccccc1Cl | 1.29 (inactive) |
